Many of the other results were omitted from the sample, so hits are more common in it than they were.
SF1 inhibitor – blocks the human nuclear receptor SF-1. Q13285. CHO-K1 Gal4-SF-1 LBD luciferase reporter. inhibition, % at 10 µM. 65,000 tested, 0.55% active;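 active means inhibition above the mean inhibition of all tested compounds plus 3 SD, cut at about 48% in these data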
Target sequence (Q13285 whole entry, looked up, the tested form may be a part): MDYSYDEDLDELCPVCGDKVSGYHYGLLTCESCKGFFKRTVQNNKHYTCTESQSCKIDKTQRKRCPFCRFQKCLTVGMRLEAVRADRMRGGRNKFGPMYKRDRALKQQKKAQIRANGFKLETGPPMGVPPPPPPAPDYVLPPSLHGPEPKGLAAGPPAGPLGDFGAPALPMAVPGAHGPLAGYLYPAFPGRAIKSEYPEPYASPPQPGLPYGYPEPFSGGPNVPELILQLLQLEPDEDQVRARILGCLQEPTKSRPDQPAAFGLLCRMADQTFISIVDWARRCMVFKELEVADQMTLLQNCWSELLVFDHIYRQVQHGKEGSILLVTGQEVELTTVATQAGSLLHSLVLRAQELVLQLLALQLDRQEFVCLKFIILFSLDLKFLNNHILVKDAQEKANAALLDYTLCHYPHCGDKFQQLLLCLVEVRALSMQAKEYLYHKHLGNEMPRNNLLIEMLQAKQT
Large screens that a line does not name were inactive.

Cc1nnc(Sc2nc3c(c(=O)[nH]c(=O)n3C)n2CCCc2ccccc2)s1	none
COc1cccc(C(=O)Nc2cccc(-c3nnc(-c4ccccc4)o3)c2)c1	none
CCOC(=O)CSc1nc2cc(C(=O)NCc3ccco3)ccc2c(=O)n1-c1ccc(F)cc1	SF1 inhibitor 51.4
COc1ccc(CCNc2c(C)c(C)nc3ncnn23)cc1	SF1 inhibitor 81
O=S1(=O)C=C(Sc2nc3ccccc3s2)c2ccccc21	SF1 inhibitor 93
COc1ccc(-c2noc(CCCC(=O)O)n2)cc1	SF1 inhibitor 57
O=C(c1ccc2c(c1)OCCCO2)c1cccs1	none
CCOC(=O)N1CCC(NC(=O)c2cccnc2SC)CC1	none
CCn1ncc(C2=NOC(C(=O)N3CCC(C(N)=O)CC3)C2)c1C (centres undefined)	none
Cc1nnc(N2CCOCC2)c2ccccc12	none
COc1ccc(-c2cc3nc4n(c(=O)c3s2)CCC4)cc1	SF1 inhibitor 78
CCn1c(SCC(=O)Nc2nc(-c3ccc(C)cc3)cs2)nnc1-c1ccccc1O	none
COc1ccc2cc(C(=O)NCc3ccco3)c(=O)oc2c1	none
O=S1(=O)C=C(Sc2nnc(-c3ccccc3)o2)c2ccccc21	SF1 inhibitor 66
CCN(C1CCCCC1)S(=O)(=O)c1ccc(S(=O)(=O)NCc2ccncc2)cc1	SF1 inhibitor 52.3
Cn1c(-c2ccccc2)cc2c3no[n+]([O-])c3ccc21	SF1 inhibitor 73
O=C(CSc1n[nH]c(-c2ccncc2)n1)NC1CCS(=O)(=O)C1 (centres undefined)	none
CCN=C1SC(C(=O)Nc2cccc(OCC)c2)CC(=O)N1CC (centres undefined)	none
CCn1c(SCC(=O)NCCOc2ccccc2)nc2ccccc2c1=O	none
COc1ccccc1NC(=O)CSc1nnc(-c2ccc(C)cc2)o1	none
CCSc1nnc(NC(=O)CSc2nc3c(c(=O)n2-c2ccccc2)SCC3)s1	none
COc1ccc(S(=O)(=O)N2CCCC2C(=O)Nc2ccc(O)cc2)cc1 (centres undefined)	none
O=C1c2ccccc2C(=O)N1CCCn1nnc(-c2ccc(N3CCOCC3)cc2)n1	none
O=C(c1ccc(F)cc1F)N(Cc1ccccn1)Cc1ccco1	none
O=C(NCCN1CCN(c2ccccc2F)CC1)C1CC(=O)N(C2CCCC2)C1 (centres undefined)	none
Cc1ccc(-c2nc(NC(=O)CSc3nnnn3-c3ccccc3)ns2)cc1	none
CCOc1ccc(C(C)=O)cc1CSc1nnc(-c2cccs2)n1CC1CCCO1 (centres undefined)	none
CCOC(=O)N1CCC(NC(=O)c2cnn3c(C(F)(F)F)cc(-c4cccc(OC)c4)nc23)CC1	none
Cc1ccc(-c2noc(CCCC(=O)N3CCOCC3)n2)cc1	none
Cc1cc(C(=O)CSc2nc3ccccc3[nH]2)c(C)n1C	none
CN(C)S(=O)(=O)c1ccc(C(=O)N2CCC(c3nc4ccccc4o3)CC2)cc1	none
Cn1c(-c2ccc(F)cc2)cnc1SCC(=O)Nc1ccccc1N1CCOCC1	none
O=C1CC(CCC(=O)NC2CC2)c2ccccc2N1 (centres undefined)	none
CC(=O)N1CCN(c2ccc(Oc3nnnn3-c3ccccc3)cc2)CC1	none
COc1ccc2sc(NC(C)=O)nc2c1	none
COc1cccc(-c2nnc(SCC(=O)OC(C)C)n2N)c1	none
CCOC(=O)CSC(CC)C(=O)Nc1nnc(C(C)C)s1 (centres undefined)	none
CC1CCc2c(sc(NC(=O)c3noc4c3CCCC4)c2C(N)=O)C1 (centres undefined)	none
CCCCn1cnc2c(cnn2-c2ccc(Cl)cc2)c1=O	none
O=c1c2ccccc2nnn1CSc1ccc2c(c1)OCCO2	none
CCC(=O)Nc1ccc(NC(=O)CSc2nnnn2CC)cc1C	none
CCc1nnc2c3cnn(-c4ccc(C)c(C)c4)c3ncn12	none
O=C(Nc1nccs1)c1ccc(COc2ccccc2Br)o1	none
Clc1ccc(OCCN2CCN(c3ncnc4sccc34)CC2)cc1	SF1 inhibitor 89.7
Cc1ccc2nc(-c3ccccc3)cn2c1	SF1 inhibitor 89.2
COc1ccc(-c2nnc(NC(=O)c3ccc(S(=O)(=O)N4COCC4(C)C)cc3)o2)cc1	SF1 inhibitor 50.2
COc1cccc(-c2nc(-c3ccccc3)no2)c1	none
COc1ccc(N2C(=O)C3CCCN3C2c2ccc(C)cc2)cc1Cl (centres undefined)	none
Cc1ccc(C)c(N2CCN(C(=O)CCCn3c(=S)[nH]c4cc5c(cc4c3=O)OCO5)CC2)c1	none
CCCCSc1nc2c(c(=O)[nH]1)CCC2	none
O=S(=O)(c1ccc(Cl)s1)N1CCN(C/C=C/c2ccccc2)CC1	none
COc1cc2ccccc2cc1C(=O)Nc1cccnc1	none
c1ccc(-c2noc(-c3cccc4ccccc34)n2)cc1	none
CC(=O)C1(C)OC(N)=C(C#N)C(c2ccccc2)C1(C#N)C#N (centres undefined)	none
CC(C)CCn1c(Sc2nc3ccccc3s2)nc2c1c(=O)[nH]c(=O)n2C	none
O=S(=O)(c1ccc2c(c1)C(=NO)c1cc(S(=O)(=O)N3CCCCC3)ccc1-2)N1CCCCC1	SF1 inhibitor 96
Cc1c(NC(=O)C(CC(=O)O)NCc2ccco2)c(=O)n(-c2ccccc2)n1C (centres undefined)	none
CCCC(=O)Nc1ccc(NC(=O)c2cccc(OC)c2)nc1	none
Cc1onc(-c2c(F)cccc2Cl)c1C(=O)NCc1ccccn1	none
O=C(CCc1c[nH]c2ccccc12)NCC1CCCO1 (centres undefined)	none
Cc1ccc(-c2nc(-c3ccccc3)no2)c(Cl)c1	SF1 inhibitor 69.6

Screens deposited in PubChem BioAssay by The Scripps Research Institute Molecular Screening Center.
